# Data published in publication PMC7862700, “An all-to-all approach to the identification of sequence-specific readers for epigenetic DNA modifications on cytosine”.
# Experiments:
# Test in all cases: DAPPL (digital affinity profiling via proximity ligation, sequencing); 10 mM Tris-HCl pH 7.5, 50 mM NaCl, 1 mM DTT, 4% glycerol, room temperature, 30 min; GST-TFs on glutathione beads, 16-mer random dsDNA library, 0.1% formaldehyde crosslink after washing; high values mean tight binding
# FLI1 = target: T1, FLI1 (Homo sapiens, UniProt Q01543 1-452); settings: protein: recombinant; tags: N-terminal GST; dsDNA, one strand shown
# T1 sequence: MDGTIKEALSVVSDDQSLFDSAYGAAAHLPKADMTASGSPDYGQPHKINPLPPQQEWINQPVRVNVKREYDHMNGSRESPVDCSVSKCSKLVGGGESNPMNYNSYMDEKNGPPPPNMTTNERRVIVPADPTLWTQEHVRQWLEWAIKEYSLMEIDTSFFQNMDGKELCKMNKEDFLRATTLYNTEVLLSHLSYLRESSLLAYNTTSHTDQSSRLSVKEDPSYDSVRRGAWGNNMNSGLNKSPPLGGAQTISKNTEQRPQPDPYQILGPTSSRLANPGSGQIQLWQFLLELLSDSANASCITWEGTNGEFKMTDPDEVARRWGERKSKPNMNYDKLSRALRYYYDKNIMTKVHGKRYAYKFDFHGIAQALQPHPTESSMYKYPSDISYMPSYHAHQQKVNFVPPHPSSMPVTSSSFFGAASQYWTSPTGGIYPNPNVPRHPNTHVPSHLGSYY
# Procedure, shortened: (§1)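 Binding signal is defined as a hexamer's read frequency for one factor over its frequency for the tag-only sample. To obtain reads, GST-fused human transcription factors were expressed in yeast, captured on glutathione beads, barcoded with DNA and pooled with that sample. Pools met 200 nmole of a 16-mer random double-stranded DNA library in Tris/NaCl/DTT/glycerol buffer for 30 min at room temperature before washing, 0.1% formaldehyde crosslinking, proximity ligation (BsaI/T4 ligase, 1 h, 37 °C), PCR and Illumina NextSeq500 sequencing.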
# ELK1 = target: T2, ELK1 (Homo sapiens, UniProt P19419 1-428); settings: protein: recombinant; tags: N-terminal GST; dsDNA, one strand shown
# T2 sequence: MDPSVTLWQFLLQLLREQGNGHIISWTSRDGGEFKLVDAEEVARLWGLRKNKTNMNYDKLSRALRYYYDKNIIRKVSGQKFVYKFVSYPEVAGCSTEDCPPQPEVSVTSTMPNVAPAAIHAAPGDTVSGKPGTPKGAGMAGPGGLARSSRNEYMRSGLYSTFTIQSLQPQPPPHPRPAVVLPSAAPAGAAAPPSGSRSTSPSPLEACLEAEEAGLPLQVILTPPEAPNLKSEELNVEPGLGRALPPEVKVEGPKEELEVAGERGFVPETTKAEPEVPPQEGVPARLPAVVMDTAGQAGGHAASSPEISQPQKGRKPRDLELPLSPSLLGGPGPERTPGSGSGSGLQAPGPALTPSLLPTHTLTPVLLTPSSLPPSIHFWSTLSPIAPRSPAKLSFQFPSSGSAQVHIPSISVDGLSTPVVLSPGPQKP
# Procedure, shortened: as §1
# GABPA = target: T3, GABPA (Homo sapiens, UniProt Q06546 1-454); settings: protein: recombinant; tags: N-terminal GST; dsDNA, one strand shown
# T3 sequence: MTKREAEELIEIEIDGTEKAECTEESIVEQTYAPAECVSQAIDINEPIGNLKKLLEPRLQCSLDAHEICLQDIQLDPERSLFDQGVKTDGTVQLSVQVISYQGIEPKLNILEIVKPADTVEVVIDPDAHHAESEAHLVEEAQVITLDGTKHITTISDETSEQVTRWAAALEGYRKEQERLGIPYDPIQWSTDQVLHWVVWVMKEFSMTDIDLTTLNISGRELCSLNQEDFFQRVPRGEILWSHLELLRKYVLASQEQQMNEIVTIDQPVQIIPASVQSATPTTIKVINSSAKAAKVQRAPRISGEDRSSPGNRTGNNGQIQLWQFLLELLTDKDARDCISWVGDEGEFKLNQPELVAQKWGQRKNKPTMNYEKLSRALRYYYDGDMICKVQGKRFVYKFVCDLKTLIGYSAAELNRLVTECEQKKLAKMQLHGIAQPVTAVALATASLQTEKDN
# Procedure, shortened: as §1
# ERG = target: T4, ERG (Homo sapiens, UniProt P11308 1-479); settings: protein: recombinant; tags: N-terminal GST; dsDNA, one strand shown
# T4 sequence: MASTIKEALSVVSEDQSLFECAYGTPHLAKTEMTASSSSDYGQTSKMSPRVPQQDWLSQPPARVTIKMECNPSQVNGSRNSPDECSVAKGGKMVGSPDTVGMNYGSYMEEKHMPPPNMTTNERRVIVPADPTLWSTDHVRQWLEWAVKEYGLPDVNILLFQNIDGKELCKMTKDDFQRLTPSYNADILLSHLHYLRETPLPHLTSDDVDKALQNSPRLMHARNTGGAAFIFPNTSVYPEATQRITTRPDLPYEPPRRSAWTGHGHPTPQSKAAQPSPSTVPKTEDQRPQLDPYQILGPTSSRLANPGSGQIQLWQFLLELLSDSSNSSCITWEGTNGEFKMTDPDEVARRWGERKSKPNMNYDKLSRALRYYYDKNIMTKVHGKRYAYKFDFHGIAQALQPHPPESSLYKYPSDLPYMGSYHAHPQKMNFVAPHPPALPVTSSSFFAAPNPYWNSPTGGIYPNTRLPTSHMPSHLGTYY
# Procedure, shortened: as §1
# ELF1 = ELF1 (Homo sapiens, UniProt P32519 1-619); settings: protein: recombinant; tags: N-terminal GST; dsDNA, one strand shown
# Procedure, shortened: as §1
# EHF = target: T5, EHF (Homo sapiens, UniProt Q9NZC4 1-300); settings: protein: recombinant; tags: N-terminal GST; dsDNA, one strand shown
# T5 sequence: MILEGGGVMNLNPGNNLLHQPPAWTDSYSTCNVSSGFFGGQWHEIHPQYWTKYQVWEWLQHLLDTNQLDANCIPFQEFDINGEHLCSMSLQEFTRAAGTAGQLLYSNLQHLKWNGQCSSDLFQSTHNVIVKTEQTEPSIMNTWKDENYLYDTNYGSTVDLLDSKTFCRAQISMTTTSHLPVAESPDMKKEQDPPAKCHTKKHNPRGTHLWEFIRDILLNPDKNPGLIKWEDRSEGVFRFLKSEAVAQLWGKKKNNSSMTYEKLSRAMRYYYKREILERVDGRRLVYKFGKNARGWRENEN
# Procedure, shortened: as §1
# SPI1 = SPI1 (Homo sapiens, UniProt P17947 1-270); settings: protein: recombinant; tags: N-terminal GST; dsDNA, one strand shown
# Procedure, shortened: as §1
# SPIB = SPIB (Homo sapiens, UniProt Q01892 1-262); settings: protein: recombinant; tags: N-terminal GST; dsDNA, one strand shown
# Procedure, shortened: as §1
# ELK3 = target: T6, ELK3 (Homo sapiens, UniProt P41970 1-407); settings: protein: recombinant; tags: N-terminal GST; dsDNA, one strand shown
# T6 sequence: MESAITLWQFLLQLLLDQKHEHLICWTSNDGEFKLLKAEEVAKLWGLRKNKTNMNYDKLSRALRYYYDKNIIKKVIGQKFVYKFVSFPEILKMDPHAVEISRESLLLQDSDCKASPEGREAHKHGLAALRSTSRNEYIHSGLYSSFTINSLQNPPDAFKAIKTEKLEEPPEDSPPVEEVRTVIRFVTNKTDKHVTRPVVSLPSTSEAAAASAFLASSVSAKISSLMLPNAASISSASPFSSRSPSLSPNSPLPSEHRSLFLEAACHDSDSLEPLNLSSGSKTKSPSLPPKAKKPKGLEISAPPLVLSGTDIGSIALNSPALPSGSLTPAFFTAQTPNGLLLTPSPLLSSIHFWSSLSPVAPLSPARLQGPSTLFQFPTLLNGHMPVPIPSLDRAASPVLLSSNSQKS
# Procedure, shortened: as §1
# FEV = target: T7, FEV (Homo sapiens, UniProt Q99581 1-238); settings: protein: recombinant; tags: N-terminal GST; dsDNA, one strand shown
# T7 sequence: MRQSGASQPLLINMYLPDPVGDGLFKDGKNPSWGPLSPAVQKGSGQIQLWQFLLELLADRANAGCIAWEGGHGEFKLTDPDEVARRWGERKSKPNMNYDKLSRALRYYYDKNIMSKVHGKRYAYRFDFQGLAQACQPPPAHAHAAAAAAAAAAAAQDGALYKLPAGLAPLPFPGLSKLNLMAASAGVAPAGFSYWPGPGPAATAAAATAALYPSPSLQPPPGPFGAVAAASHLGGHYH
# Procedure, shortened: as §1
# ETV5 = ETV5 (Homo sapiens, UniProt P41161 1-510); settings: protein: recombinant; tags: N-terminal GST; dsDNA, one strand shown
# Procedure, shortened: as §1
# HSF1 = HSF1 (Homo sapiens, UniProt Q00613 1-529); settings: protein: recombinant; tags: N-terminal GST; chain copies: 3; dsDNA, one strand shown
# Procedure, shortened: as §1
# SPIC = target: T8, SPIC (Homo sapiens, UniProt Q8N5J4 1-248); settings: protein: recombinant; tags: N-terminal GST; dsDNA, one strand shown
# T8 sequence: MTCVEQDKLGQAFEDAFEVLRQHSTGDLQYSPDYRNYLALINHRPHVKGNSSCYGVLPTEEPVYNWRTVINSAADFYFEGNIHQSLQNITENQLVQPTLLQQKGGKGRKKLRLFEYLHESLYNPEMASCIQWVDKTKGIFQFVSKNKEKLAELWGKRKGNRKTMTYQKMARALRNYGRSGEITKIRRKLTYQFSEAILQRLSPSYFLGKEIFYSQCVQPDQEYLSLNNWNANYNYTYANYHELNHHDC
# Procedure, shortened: as §1
# ELF4 = ELF4 (Homo sapiens, UniProt Q99607 1-663); settings: protein: recombinant; tags: N-terminal GST; dsDNA, one strand shown
# Procedure, shortened: as §1
# ELK4 = target: T9, ELK4 (Homo sapiens, UniProt P28324-2 1-405); settings: protein: recombinant; tags: N-terminal GST; dsDNA, one strand shown
# T9 sequence: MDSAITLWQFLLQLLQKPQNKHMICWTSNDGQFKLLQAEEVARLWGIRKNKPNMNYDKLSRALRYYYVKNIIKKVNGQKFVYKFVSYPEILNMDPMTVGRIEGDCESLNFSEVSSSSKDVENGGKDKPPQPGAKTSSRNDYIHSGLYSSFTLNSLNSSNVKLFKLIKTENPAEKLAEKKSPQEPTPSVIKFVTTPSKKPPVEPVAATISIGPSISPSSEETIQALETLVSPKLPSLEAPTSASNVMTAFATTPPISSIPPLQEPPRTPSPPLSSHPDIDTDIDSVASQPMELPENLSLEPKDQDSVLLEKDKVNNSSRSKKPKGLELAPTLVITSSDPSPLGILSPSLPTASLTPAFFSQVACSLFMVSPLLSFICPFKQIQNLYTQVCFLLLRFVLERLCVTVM
# Procedure, shortened: as §1
# ETV2 = target: T10, ETV2 (Homo sapiens, UniProt O00321 1-342); settings: protein: recombinant; tags: N-terminal GST; dsDNA, one strand shown
# T10 sequence: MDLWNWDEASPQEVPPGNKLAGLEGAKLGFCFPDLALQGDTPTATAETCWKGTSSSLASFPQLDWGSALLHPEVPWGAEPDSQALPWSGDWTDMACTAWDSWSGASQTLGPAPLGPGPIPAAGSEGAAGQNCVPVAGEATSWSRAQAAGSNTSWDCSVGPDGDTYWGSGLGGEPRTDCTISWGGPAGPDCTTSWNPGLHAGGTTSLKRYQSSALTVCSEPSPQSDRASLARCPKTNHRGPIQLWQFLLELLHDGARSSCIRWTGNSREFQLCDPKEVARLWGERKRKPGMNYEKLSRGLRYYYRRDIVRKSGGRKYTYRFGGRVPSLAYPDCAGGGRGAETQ
# Procedure, shortened: as §1
# ELF3 = target: T11, ELF3 (Homo sapiens, UniProt P78545 1-371); settings: protein: recombinant; tags: N-terminal GST; dsDNA, one strand shown
# T11 sequence: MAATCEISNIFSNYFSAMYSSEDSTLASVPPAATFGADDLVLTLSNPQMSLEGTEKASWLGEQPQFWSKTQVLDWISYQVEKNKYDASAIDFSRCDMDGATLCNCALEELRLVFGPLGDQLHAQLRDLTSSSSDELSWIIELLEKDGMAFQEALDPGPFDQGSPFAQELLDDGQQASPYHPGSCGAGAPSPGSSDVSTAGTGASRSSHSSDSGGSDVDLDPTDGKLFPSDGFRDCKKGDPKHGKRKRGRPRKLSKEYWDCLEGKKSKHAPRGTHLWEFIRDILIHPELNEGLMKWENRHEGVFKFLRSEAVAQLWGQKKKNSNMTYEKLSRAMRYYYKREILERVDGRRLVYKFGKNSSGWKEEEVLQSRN
# Procedure, shortened: as §1
# CRX = CRX (Homo sapiens, UniProt O43186 1-299); settings: protein: recombinant; tags: N-terminal GST; dsDNA, one strand shown
# Procedure, shortened: as §1
# ETV1 = ETV1 (Homo sapiens, UniProt P50549 1-477); settings: protein: recombinant; tags: N-terminal GST; dsDNA, one strand shown
# Procedure, shortened: as §1
# ETV1, sequence (P50549 whole entry): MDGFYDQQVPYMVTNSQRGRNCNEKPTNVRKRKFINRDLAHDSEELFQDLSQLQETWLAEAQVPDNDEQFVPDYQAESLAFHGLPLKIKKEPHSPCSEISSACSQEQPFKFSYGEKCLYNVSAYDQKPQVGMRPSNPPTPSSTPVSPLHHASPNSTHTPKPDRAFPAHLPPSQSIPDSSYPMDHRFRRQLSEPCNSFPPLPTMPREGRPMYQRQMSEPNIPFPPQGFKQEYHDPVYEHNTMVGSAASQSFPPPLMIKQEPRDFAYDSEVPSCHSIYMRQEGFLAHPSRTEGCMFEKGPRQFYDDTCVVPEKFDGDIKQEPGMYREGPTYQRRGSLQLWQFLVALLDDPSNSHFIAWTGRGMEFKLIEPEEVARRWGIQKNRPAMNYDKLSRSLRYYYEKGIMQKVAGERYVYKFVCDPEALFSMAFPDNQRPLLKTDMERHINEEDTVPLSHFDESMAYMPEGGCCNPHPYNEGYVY
# ETV5, sequence (P41161 whole entry): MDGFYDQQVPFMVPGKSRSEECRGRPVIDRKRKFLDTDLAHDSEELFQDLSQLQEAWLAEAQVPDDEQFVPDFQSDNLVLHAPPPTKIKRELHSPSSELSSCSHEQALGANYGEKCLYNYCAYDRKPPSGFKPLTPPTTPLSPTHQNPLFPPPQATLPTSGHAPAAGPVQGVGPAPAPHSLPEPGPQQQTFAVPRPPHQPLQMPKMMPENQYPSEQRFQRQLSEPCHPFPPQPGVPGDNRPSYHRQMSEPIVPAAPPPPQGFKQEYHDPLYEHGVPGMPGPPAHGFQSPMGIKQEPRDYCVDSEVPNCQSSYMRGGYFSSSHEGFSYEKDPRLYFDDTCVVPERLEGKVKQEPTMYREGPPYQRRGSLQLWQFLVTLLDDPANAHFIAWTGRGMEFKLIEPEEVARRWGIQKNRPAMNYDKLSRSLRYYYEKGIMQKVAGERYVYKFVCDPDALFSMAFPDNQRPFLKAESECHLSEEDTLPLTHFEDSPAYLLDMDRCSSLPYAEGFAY
# CRX, sequence (O43186 whole entry): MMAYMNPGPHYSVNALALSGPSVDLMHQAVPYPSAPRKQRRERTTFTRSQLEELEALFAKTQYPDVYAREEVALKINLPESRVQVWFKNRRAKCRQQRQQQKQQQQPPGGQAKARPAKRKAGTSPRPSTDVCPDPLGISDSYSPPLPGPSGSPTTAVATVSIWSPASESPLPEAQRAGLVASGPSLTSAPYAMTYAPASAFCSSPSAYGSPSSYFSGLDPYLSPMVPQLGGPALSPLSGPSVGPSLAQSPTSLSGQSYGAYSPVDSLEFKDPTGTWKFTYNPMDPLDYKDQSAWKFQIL
# HSF1, sequence (Q00613 whole entry): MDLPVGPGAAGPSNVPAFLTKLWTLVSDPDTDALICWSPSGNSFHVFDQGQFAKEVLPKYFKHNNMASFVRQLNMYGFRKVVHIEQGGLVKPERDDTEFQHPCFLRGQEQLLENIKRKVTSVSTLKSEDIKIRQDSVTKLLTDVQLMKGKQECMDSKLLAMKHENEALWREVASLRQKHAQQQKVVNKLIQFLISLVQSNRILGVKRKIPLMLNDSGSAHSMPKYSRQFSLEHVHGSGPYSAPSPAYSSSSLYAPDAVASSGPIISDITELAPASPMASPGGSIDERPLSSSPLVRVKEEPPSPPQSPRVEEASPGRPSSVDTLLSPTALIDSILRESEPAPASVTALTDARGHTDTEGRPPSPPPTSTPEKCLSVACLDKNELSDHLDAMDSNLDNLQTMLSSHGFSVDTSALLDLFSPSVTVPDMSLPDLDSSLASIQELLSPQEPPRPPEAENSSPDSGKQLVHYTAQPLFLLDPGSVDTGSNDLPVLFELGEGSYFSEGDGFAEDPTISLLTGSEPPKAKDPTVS
# SPIB, sequence (Q01892 whole entry): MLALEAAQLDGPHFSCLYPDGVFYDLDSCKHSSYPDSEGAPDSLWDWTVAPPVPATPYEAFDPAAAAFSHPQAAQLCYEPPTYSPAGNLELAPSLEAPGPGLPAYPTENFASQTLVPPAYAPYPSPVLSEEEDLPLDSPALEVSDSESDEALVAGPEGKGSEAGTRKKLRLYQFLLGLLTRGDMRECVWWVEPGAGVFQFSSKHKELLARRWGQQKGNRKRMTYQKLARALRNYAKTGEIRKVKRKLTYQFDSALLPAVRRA
# ELF4, sequence (Q99607 whole entry): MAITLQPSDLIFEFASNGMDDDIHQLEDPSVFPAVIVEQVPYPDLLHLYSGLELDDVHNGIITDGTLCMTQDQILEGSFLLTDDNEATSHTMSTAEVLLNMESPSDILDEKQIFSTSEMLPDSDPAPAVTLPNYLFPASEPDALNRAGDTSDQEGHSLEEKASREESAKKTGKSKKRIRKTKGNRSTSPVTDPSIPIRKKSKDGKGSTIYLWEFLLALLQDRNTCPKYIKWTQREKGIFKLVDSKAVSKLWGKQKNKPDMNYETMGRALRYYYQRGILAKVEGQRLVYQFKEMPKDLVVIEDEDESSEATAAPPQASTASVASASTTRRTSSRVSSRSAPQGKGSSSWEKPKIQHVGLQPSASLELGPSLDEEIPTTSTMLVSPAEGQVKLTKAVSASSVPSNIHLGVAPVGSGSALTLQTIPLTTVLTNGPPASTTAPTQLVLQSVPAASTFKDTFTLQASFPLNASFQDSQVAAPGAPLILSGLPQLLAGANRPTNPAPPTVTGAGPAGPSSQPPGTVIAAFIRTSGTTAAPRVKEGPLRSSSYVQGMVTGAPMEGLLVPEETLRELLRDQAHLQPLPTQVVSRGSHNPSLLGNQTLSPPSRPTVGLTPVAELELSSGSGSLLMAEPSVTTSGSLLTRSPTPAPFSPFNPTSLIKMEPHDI
# ELF1, sequence (P32519 whole entry): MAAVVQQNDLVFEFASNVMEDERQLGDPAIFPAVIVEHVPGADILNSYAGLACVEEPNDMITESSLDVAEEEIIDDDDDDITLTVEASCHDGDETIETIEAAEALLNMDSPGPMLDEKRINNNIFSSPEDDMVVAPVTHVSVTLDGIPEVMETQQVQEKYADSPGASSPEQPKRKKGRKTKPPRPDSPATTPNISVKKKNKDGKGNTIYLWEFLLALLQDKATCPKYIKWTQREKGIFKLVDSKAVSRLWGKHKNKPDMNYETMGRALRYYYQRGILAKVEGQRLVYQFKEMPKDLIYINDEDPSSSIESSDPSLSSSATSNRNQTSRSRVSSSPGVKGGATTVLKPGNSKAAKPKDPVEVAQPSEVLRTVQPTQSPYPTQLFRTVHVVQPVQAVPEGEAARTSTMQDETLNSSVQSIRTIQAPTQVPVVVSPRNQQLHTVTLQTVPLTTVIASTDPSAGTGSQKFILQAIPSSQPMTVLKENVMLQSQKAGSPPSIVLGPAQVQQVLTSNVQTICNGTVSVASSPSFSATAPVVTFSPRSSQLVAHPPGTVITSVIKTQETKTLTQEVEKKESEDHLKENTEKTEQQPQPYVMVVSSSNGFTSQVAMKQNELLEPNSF
sequence,measurement,setting,value
TTTCGT,binding signal,FLI1,"1.31 fold enrichment (6-mer frequency, TF over GST control)"
same,binding signal,ELK1,"1.38 fold enrichment (6-mer frequency, TF over GST control)"
same,binding signal,GABPA,"1.37 fold enrichment (6-mer frequency, TF over GST control)"
same,binding signal,ERG,"1.23 fold enrichment (6-mer frequency, TF over GST control)"
same,binding signal,ELF1,"1.41 fold enrichment (6-mer frequency, TF over GST control)"
same,binding signal,EHF,"1.46 fold enrichment (6-mer frequency, TF over GST control)"
same,binding signal,SPI1,"1.27 fold enrichment (6-mer frequency, TF over GST control)"
same,binding signal,SPIB,"1.47 fold enrichment (6-mer frequency, TF over GST control)"
same,binding signal,ELK3,"1.25 fold enrichment (6-mer frequency, TF over GST control)"
same,binding signal,FEV,"1.35 fold enrichment (6-mer frequency, TF over GST control)"
same,binding signal,ETV5,"1.41 fold enrichment (6-mer frequency, TF over GST control)"
same,binding signal,HSF1,"1.48 fold enrichment (6-mer frequency, TF over GST control)"
same,binding signal,SPIC,"1.36 fold enrichment (6-mer frequency, TF over GST control)"
same,binding signal,ELF4,"1.34 fold enrichment (6-mer frequency, TF over GST control)"
same,binding signal,ELK4,"1.49 fold enrichment (6-mer frequency, TF over GST control)"
same,binding signal,ETV2,"1.32 fold enrichment (6-mer frequency, TF over GST control)"
same,binding signal,ELF3,"1.33 fold enrichment (6-mer frequency, TF over GST control)"
same,binding signal,CRX,"1.43 fold enrichment (6-mer frequency, TF over GST control)"
same,binding signal,ETV1,"1.38 fold enrichment (6-mer frequency, TF over GST control)"
